Dicer processing = inhibitors of Dicer pre-microRNA processing, primary screen, biochemical, cat-ELCCA, chemiluminescence. 6% of 47,000 active. cat-ELCCA pre-miR-21 Dicer processing; stronger effect = higher value. Endoribonuclease Dicer (Homo sapiens), Q9UPY3. z-score at 25 µM; in the data active = z-score above about 3, passing the limit was not always enough;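 note: plate controls were vehicle for no effect and no enzyme for full effect; higher signal means more uncleaved substrate so more Dicer inhibition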
The depositor's hits bear a star. The entries come from a sample that favours hits as a whole.

SMILES	Dicer processing
O=C(CSc1n[nH]c(=O)n1-c1ccccc1)c1ccc(Cl)cc1	-3.48
Cn1cnnc1SCC(=O)Nc1ccc(F)cc1F	4.73*
Cc1c(C)c(C)c(S(=O)(=O)Nc2ccc(Cl)cc2Cl)c(C)c1C	-0.12
COCCCn1c(=S)[nH]c2cc(Cl)ccc2c1=O	-10.4
O=C(Nc1ccc(Cl)cc1)c1nn2c(c1Cl)NC(c1ccco1)CC2C(F)(F)F (stereo not drawn)	3.78*
CCSCCOC(=O)C1=C(C)NC2=C(C(=O)CCC2)C1c1ccc(OC)cc1OC (stereo not drawn)	0.01
CN(C)S(=O)(=O)c1ccc2c(c1)oc(=O)c1cc(S(=O)(=O)N(C)C)ccc12	-0.56
COc1ccc(C2CC(c3cc(Cl)ccc3O)=NN2)cc1 (stereo not drawn)	5.77*
O=C1NC(=S)S/C1=C/c1ccc(Sc2ccc(C(F)(F)F)cn2)c([N+](=O)[O-])c1	3.42*
CCCCCOCC1CC2(CC(C)(c3csc(Nc4ccccc4)n3)OC2=O)C(=O)O1 (stereo not drawn)	-0.43
Cn1c(=O)c2c(nc(Cl)n2Cc2ccc(C(C)(C)C)cc2)n(C)c1=O	15.6
Nc1cc(Cl)c(N2CCOCC2)cc1N1CCOCC1	3.23
CCOC(=O)c1cc2nc(Nc3ccc(OC)cc3)sc2s1	3.28*
CC(NCc1ccc(Sc2ccc(Br)cc2)c([N+](=O)[O-])c1)C(=O)O (stereo not drawn)	-0.71
Cc1ccc(C(=O)C2C(=O)c3ccccc3C2=O)cc1	0.21
CC(=O)/C(=N\OCc1c(C)c(C)c(C)c(C)c1C)c1ccc2c(c1)OCO2	1.68
Cc1onc(-c2c(Cl)cccc2Cl)c1NC(=O)N(C)N	-1.22
COc1ccc(-c2ncnn2-c2ccc(Cl)cc2)cc1	2.18
O=C(CSc1nnc2scc(-c3ccccc3)n12)Nc1nsc(-c2ccccc2)n1	0.12
NC(=O)C1(NC2CCCCC2)CCCCC1	-0.47
Cc1n[nH]c(C)c1C(=O)CC1(O)C(=O)N(C(C)C)c2ccccc21 (stereo not drawn)	1.49
CS(=O)(=O)c1ccc(C(=O)O)c(Cl)c1	-0.9
CCOC(=O)NNc1ccc(C(F)(F)F)cn1	-0.87
Cc1ccc(Oc2c(C(F)(F)F)oc3c(CN4CCN(C)CC4)c(O)ccc3c2=O)cc1	-1.03
CCc1cc2c(=O)c(-c3nc4ccccc4s3)c(C)oc2cc1OC(C)=O	0.87
SMILES	Dicer processing
Cc1[nH]c2ccccc2c1C1(O)C(=O)N(Cc2cccc3ccccc23)c2ccccc21 (stereo not drawn)	1.28
COC(=O)c1cnc(-n2ncc(C#N)c2N)nc1C(F)(F)F	-0.34
Cc1ccc(N2C(=O)c3oc4ccccc4c(=O)c3C2c2ccc(O)cc2)nc1 (stereo not drawn)	4.36*
COc1cccc(C2C(C#N)=C3N=C(N)c4ccccc4N3C3=C2C(=O)CCC3)c1OC (stereo not drawn)	-2.36
O=S(=O)(CCc1ccncc1)c1ccc(Cl)cc1	4.35*
S=C(Nc1ccc(Cl)cc1)Nc1ccc(Cl)cc1	1.77
N#CC(=C1SCCS1)c1ccc(Cl)cc1	4.68*
CS(=O)(=O)N1N=C(c2cccs2)CC1c1cn(-c2ccccc2)nc1-c1ccccc1 (stereo not drawn)	-0.99
COc1cc([N+](=O)[O-])c(C#N)c(Cl)c1OC	-0.68
Nc1nonc1-c1nc2ccccc2n1Cc1ccccc1Cl	0.88
CNc1cc(NS(=O)(=O)c2ccc(N)cc2)nc(NC)n1	0.24
O=[N+]([O-])c1cccnc1N/N=C/c1cccnc1	1.48
C=C(c1ccccc1)c1ccc(OC)cc1	0.46
Cc1cc(C)cc(NC(=O)C2Sc3nnc(C)n3NC2c2ccc(Cl)cc2)c1 (stereo not drawn)	-0.77
O=C(NCc1ccco1)Oc1ccccc1	1.21
Cc1cc(=O)[nH]c(SCc2cccc(Oc3ccccc3)c2)n1	-0.26
S=c1[nH]nc(Cc2ccccc2)n1-c1ccc(Cl)cc1	-0.95
Cc1ccc(-c2noc(CSc3nc(N)cc(=O)[nH]3)n2)cc1	1.23
c1ccc(CNc2nc3ccccc3n2CCN2CCCCC2)nc1	3.47*
COc1ccc(O)c(C2=NN3C(C2)c2cccc(OC)c2OC3c2ccc(F)cc2)c1 (stereo not drawn)	1.36
O=c1cc(-c2ccccc2)[nH]c2ccccc12	3.95*
CCCOc1ccc(C(Nc2ccccn2)c2ccc3cccnc3c2O)cc1 (stereo not drawn)	2.62
O=c1oc(-c2cccs2)nc2ccccc12	-0.19
OC(CNCc1ccco1)COc1ccccc1 (stereo not drawn)	2.8
COc1ccc(NC(=O)Nc2cncc(C#Cc3ccccc3)c2)cc1	0.81
SMILES	Dicer processing
Oc1ccc(Cl)c(C(c2c[nH]c3ccccc23)c2c[nH]c3ccccc23)c1	0.64
Cc1ccc(NC(=S)Nc2ccccc2C)c(C)c1	2.52
COc1ccc(S(=O)(=O)N2CCN(Cc3cc(OC)ccc3OC)CC2)cc1	0.59
CC(C)S(=O)(=O)c1csc(NC(=O)Nc2cc(Cl)ccc2Cl)c1Cl	5.35*
O=[N+]([O-])c1cc(Cl)ccc1Sc1ccccn1	0.16
Clc1ccc(CSc2nsc(SCc3ccc(Cl)cc3)n2)cc1	0
CCOC(=S)SCc1c(F)cccc1Cl	4.26*
Cc1ccc(C(=O)CN2/C(=C(/O)c3ccccc3)C(=O)c3ccccc3S2(=O)=O)c(C)c1	-0.63
O=C(c1nn2c(C(F)(F)F)cc(-c3ccc(F)cc3)nc2c1Cl)N1CCOCC1	4.19*
CC1(C)SC(c2ccc(F)cc2)N[C@H]1C(=O)O (stereo partly drawn)	-1.08
CN1CCC(=C2c3ccccc3C=Cc3ccccc32)CC1	-0.34
COc1ccc(C2=NN3C(C2)c2cc(OC)ccc2OC3c2cccnc2)cc1 (stereo not drawn)	4.84*
O=C(C1CC(c2c(F)cccc2Cl)=NO1)N1CCCC1 (stereo not drawn)	-0.5
CN1C2CCC1CC(NC(=O)c1cccc(C(F)(F)F)c1)C2 (stereo not drawn)	-0.66
O=C(NNC(=S)Nc1ccc(F)cc1)c1ccccc1Cl	4.67*
CCC(=O)Oc1ccc(C2C3=C(CC(C)(C)CC3=O)NC3=C2C(=O)c2ccccc23)cc1 (stereo not drawn)	0.8
COc1ccc(OC)c(C2Nc3ccc4ccccc4c3C3=C2C(=O)CC(C)(C)C3)c1 (stereo not drawn)	1.91
O=C1CN(C(=O)c2ccccc2)C(=O)CN1C(=O)c1ccccc1	0.91
Cc1cccc(C)c1-n1c(C2CC3CCC2O3)n[nH]c1=S (stereo not drawn)	1.67
COc1cccc(C2Oc3c(OC)cccc3C3CC(c4cc(OC)ccc4O)=NN32)c1 (stereo not drawn)	2.65
CCOC(=O)C1=NN(c2ccc(C)cc2)C2C(=O)N(c3ccc(Br)cc3)C(=O)C12 (stereo not drawn)	1.16
C=C1SC(=Nc2cc(C)c(C)c(C)c2)N(C(=O)c2c(F)cccc2F)C1(C)C	-0.75
O=C(O)c1sc2ccccc2c1Nc1ccccc1	-0.03
COc1cc2ccccc2cc1C(=O)Nc1sc2c(c1C#N)CCC2	2.84
O=C1c2cccc3cc([N+](=O)[O-])cc(c23)C(=O)N1c1ccc(S(=O)(=O)Nc2ccc(C(F)(F)F)cc2)cc1	-0.88
SMILES	Dicer processing
COc1ccccc1Oc1ncnc2nc[nH]c12	-1.4
CCc1ccc(Cc2cn3cc(-c4ccccc4)nc3s2)cc1	-0.59
CCOc1cc(C2Nc3ccc4ccccc4c3C3=C2C(=O)CCC3)ccc1O (stereo not drawn)	1.72
COc1cccc(OCCn2cc(C(=O)c3ccco3)c3ccccc32)c1	-1.42
COc1cc(OC)cc(-c2nc3n(n2)C(c2ccccc2)C2=C(CCCC2=O)N3)c1 (stereo not drawn)	2.39
CC(=O)N[C@H](Cc1ccccc1)C(=O)O	-0.03
Cn1c(=O)c2c(nc(Sc3ccccc3)n2Cc2ccc(Cl)cc2Cl)n(C)c1=O	1.27
CC1(C)OC(=O)C(=Cc2ccc(Cl)s2)C(=O)O1	0.62
N#Cc1c(-c2ccc(Cl)cc2)cc(-c2ccccc2)[nH]c1=S	3.79*
CSc1scc(Cl)c1S(=O)(=O)C(C)C	13.7*

Assay outcomes (PubChem)
